From PubChem BioAssay (NCI)
The panel holds about 83,000 compounds, 20% with a hit somewhere; the sample as a whole holds those more often.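 Interpretation: 100, growth as untreated; towards 0, rising growth inhibition; 0, no net growth; 0 to -100, cell death. Compounds scoring below 10 were considered active.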 Values without a mark were called inactive. The source made the active and inactive calls.

Columns and labels:
Assay in all cases: NCI-60 one-dose screen, 48 h (100 = growth as untreated, 0 = no growth, -100 = all killed)
Details in all cases: 10 µM unless noted
NCI-H23 lung = test system: NCI-H23 lung
NCI-H322M lung = test system: NCI-H322M lung
HOP-62 NSCLC = test system: HOP-62 NSCLC
NCI-H460 lung = test system: NCI-H460 lung
HOP-92 NSCLC = test system: HOP-92 NSCLC
NCI-H522 lung = test system: NCI-H522 lung
A549/ATCC NSCLC = test system: A549/ATCC NSCLC
786-0 renal = test system: 786-0 renal
COLO 205 colon = test system: COLO 205 colon

## COc1ccc(S(=O)(=O)NCCCNc2nccc(-n3ccc4cccnc43)n2)cc1
NCI-H23 lung
  growth: 102%
NCI-H322M lung
  growth: 87.7%
HOP-62 NSCLC
  growth: 109%
NCI-H460 lung
  growth: 98.7%
HOP-92 NSCLC
  growth: 81.4%
NCI-H522 lung
  growth: 84.3%
A549/ATCC NSCLC
  growth: 83%
786-0 renal
  growth: 97.6%
COLO 205 colon
  growth: 113%

## CCN(CC)CCCC(C)Nc1c2ccc(Cl)cc2nc2cc(OC)c(OC)cc12 (stereo not drawn)
NCI-H23 lung
  growth: 21%
NCI-H322M lung
  growth: 0.383% (active)
HOP-62 NSCLC
  growth: 32.3%
NCI-H460 lung
  growth: -31.6% (active)
HOP-92 NSCLC
  growth: -9.58% (active)
NCI-H522 lung
  growth: 14.9%
A549/ATCC NSCLC
  growth: 4.12% (active)
786-0 renal
  growth: 38.6%
COLO 205 colon
  growth: -33.6% (active)

## C/C=C/C1=CN2C(=O)c3cc(OC4OC(C)C(NC)C(C)(O)C4O)c(C)cc3N=C[C@@H]2C1 (stereo partly drawn)
NCI-H23 lung
  growth: -31.7% (active)
NCI-H322M lung
  growth: -20.1% (active)
HOP-62 NSCLC
  growth: -8.97% (active)
NCI-H460 lung
  growth: -18.4% (active)
HOP-92 NSCLC
  growth: 2.06% (active)
NCI-H522 lung
  growth: -12.7% (active)
786-0 renal
  growth: 0.564% (active)
COLO 205 colon
  growth: -42.4% (active)

## O=c1[nH]c2ccc(Br)cc2c2c1C(c1ccc(Cl)cc1)c1c(ncn3nc(-c4ccco4)nc13)O2 (stereo not drawn)
NCI-H23 lung
  growth: 76.1%
NCI-H322M lung
  growth: 75.3%
HOP-62 NSCLC
  growth: 50%
NCI-H460 lung
  growth: 85.1%
A549/ATCC NSCLC
  growth: 74.8%
COLO 205 colon
  growth: 91%

## Fc1ccc(Nc2nc(NCCNc3ccnc4cc(Cl)ccc34)nc(N3CCOCC3)n2)cc1
NCI-H23 lung
  growth: 93%
NCI-H322M lung
  growth: 73.7%
HOP-62 NSCLC
  growth: 85%
NCI-H460 lung
  growth: 34.9%
HOP-92 NSCLC
  growth: -5.61% (active)
NCI-H522 lung
  growth: 48.1%
A549/ATCC NSCLC
  growth: 55.7%
786-0 renal
  growth: 53.6%
COLO 205 colon
  growth: -85.7% (active)

## COc1ccc2[nH]c(=O)c3c4ccccc4cn3c2c1
NCI-H23 lung
  growth: 39.4%
NCI-H322M lung
  growth: 11.6%
HOP-62 NSCLC
  growth: 39.3%
NCI-H460 lung
  growth: 2.51% (active)
HOP-92 NSCLC
  growth: 33.7%
NCI-H522 lung
  growth: 3.62% (active)
A549/ATCC NSCLC
  growth: 40.1%
786-0 renal
  growth: 17.7%
COLO 205 colon
  growth: 0.252% (active)

## C=C1CC2(OC1=O)C(=O)N(CCCN1C(=O)C3(CC(=C)C(=O)O3)c3ccccc31)c1ccccc12 (stereo not drawn)
NCI-H23 lung
  growth: 57.6%
NCI-H322M lung
  growth: 86.1%
HOP-62 NSCLC
  growth: 98.2%
NCI-H460 lung
  growth: 44.3%
HOP-92 NSCLC
  growth: -27% (active)
NCI-H522 lung
  growth: -78% (active)
A549/ATCC NSCLC
  growth: 83.1%
786-0 renal
  growth: 20.1%
COLO 205 colon
  growth: -58.8% (active)

## O=C1Nc2ccc(Cl)cc2C12Nc1cc(Cl)ccc1S2 (stereo not drawn)
NCI-H23 lung
  growth: 69.1%
NCI-H322M lung
  growth: 100%
HOP-62 NSCLC
  growth: 103%
NCI-H460 lung
  growth: 62.7%
HOP-92 NSCLC
  growth: 77.2%
NCI-H522 lung
  growth: 47.1%
A549/ATCC NSCLC
  growth: 72.9%
786-0 renal
  growth: 89.4%
COLO 205 colon
  growth: 101%

## CCCCN(CCCC)C(=N)c1ccnc2ccccc12
NCI-H23 lung
  growth: 108%
NCI-H322M lung
  growth: 110%
HOP-62 NSCLC
  growth: 119%
NCI-H460 lung
  growth: 108%
HOP-92 NSCLC
  growth: 96.4%
NCI-H522 lung
  growth: 102%
A549/ATCC NSCLC
  growth: 96.7%
786-0 renal
  growth: 115%
COLO 205 colon
  growth: 125%

## Cn1c(=O)c2[nH]c(C3CC=CCC3)nc2n(C)c1=O (stereo not drawn)
NCI-H23 lung
  growth: 98.2%
NCI-H322M lung
  growth: 102%
HOP-62 NSCLC
  growth: 90.5%
NCI-H460 lung
  growth: 109%
HOP-92 NSCLC
  growth: 70.1%
NCI-H522 lung
  growth: 98%
A549/ATCC NSCLC
  growth: 106%
786-0 renal
  growth: 105%
COLO 205 colon
  growth: 97.4%

## CCCCNC(=O)Oc1ccc(/C(=C(\C)c2ccccc2)c2ccc(OCCN(CC)CC)cc2)cc1
NCI-H23 lung
  growth: 77.5%
NCI-H322M lung
  growth: 86.3%
HOP-62 NSCLC
  growth: 88.2%
NCI-H460 lung
  growth: 56.1%
HOP-92 NSCLC
  growth: 43.3%
NCI-H522 lung
  growth: 53.4%
A549/ATCC NSCLC
  growth: 62.2%
786-0 renal
  growth: 67.3%
COLO 205 colon
  growth: 58.5%

## CCN(CC)CCC(CNc1ccnc2cc(Cl)ccc12)c1ccc(Cl)cc1 (stereo not drawn)
NCI-H23 lung
  growth: 48.6%
NCI-H322M lung
  growth: 34.6%
HOP-62 NSCLC
  growth: 6.58% (active)
NCI-H460 lung
  growth: -12.4% (active)
HOP-92 NSCLC
  growth: -39.9% (active)
NCI-H522 lung
  growth: -59.1% (active)
A549/ATCC NSCLC
  growth: 12.3%
786-0 renal
  growth: -59.1% (active)
COLO 205 colon
  growth: -97.7% (active)

## CC1(c2ccc(Cl)cc2)OC(=O)CC(=O)O1
NCI-H23 lung
  growth: 95.9%
NCI-H322M lung
  growth: 109%
HOP-62 NSCLC
  growth: 102%
NCI-H460 lung
  growth: 110%
HOP-92 NSCLC
  growth: 103%
NCI-H522 lung
  growth: 90.1%
786-0 renal
  growth: 111%
COLO 205 colon
  growth: 109%

## N=C(N)c1ccc(-c2ccc(-c3cncc4ccccc34)s2)cc1F
NCI-H23 lung
  growth: -67.9% (active)
NCI-H322M lung
  growth: -67.6% (active)
HOP-62 NSCLC
  growth: -83.3% (active)
NCI-H460 lung
  growth: -72.4% (active)
HOP-92 NSCLC
  growth: -87.1% (active)
NCI-H522 lung
  growth: -90.5% (active)
786-0 renal
  growth: -91.2% (active)
COLO 205 colon
  growth: -85.6% (active)

## CCN(CC)c1ccc(CNc2ccnc3ccccc23)cc1
NCI-H23 lung
  growth: 28.8%
NCI-H322M lung
  growth: 70.6%
HOP-62 NSCLC
  growth: 66%
NCI-H460 lung
  growth: 55.2%
HOP-92 NSCLC
  growth: -6.79% (active)
NCI-H522 lung
  growth: 56.2%
A549/ATCC NSCLC
  growth: 58.9%
786-0 renal
  growth: 72.5%
COLO 205 colon
  growth: 25.6%

## Fc1ccccc1-c1nc(-c2nc3cc(Cl)c(Cl)cc3[nH]2)c2ccccn12
NCI-H23 lung
  growth: 69.2%
NCI-H322M lung
  growth: 67.8%
HOP-62 NSCLC
  growth: 68.8%
NCI-H460 lung
  growth: 57.3%
HOP-92 NSCLC
  growth: 49.6%
NCI-H522 lung
  growth: 72.5%
A549/ATCC NSCLC
  growth: 72.2%
786-0 renal
  growth: 86.4%
COLO 205 colon
  growth: 89.6%

## COc1ccc(-c2nc(/C=C3/C(=O)Nc4ccc(F)cc43)c3ccccn23)cc1
NCI-H23 lung
  growth: 97.8%
NCI-H322M lung
  growth: 126%
HOP-62 NSCLC
  growth: 108%
NCI-H460 lung
  growth: 94.8%
HOP-92 NSCLC
  growth: 92.3%
NCI-H522 lung
  growth: 104%
A549/ATCC NSCLC
  growth: 99.4%
786-0 renal
  growth: 98.8%
COLO 205 colon
  growth: 97.3%

## C=C1CCC2C3(C)COC(c4c(OC)cccc4OC)OC3CCC2(C)C1C/C=C1/C(=O)OCC1O (stereo not drawn)
NCI-H23 lung
  growth: 80%
NCI-H322M lung
  growth: 70.3%
HOP-62 NSCLC
  growth: 104%
NCI-H460 lung
  growth: 89%
HOP-92 NSCLC
  growth: 46.7%
NCI-H522 lung
  growth: 24.6%
A549/ATCC NSCLC
  growth: 47.9%
786-0 renal
  growth: 90.3%
COLO 205 colon
  growth: -15.2% (active)

## O=C(NCCNc1nccc(-n2ccc3cccnc32)n1)c1ccc(C(F)(F)F)cc1
NCI-H23 lung
  growth: 105%
NCI-H322M lung
  growth: 107%
HOP-62 NSCLC
  growth: 99.2%
NCI-H460 lung
  growth: 102%
HOP-92 NSCLC
  growth: 112%
NCI-H522 lung
  growth: 100%
A549/ATCC NSCLC
  growth: 102%
786-0 renal
  growth: 103%
COLO 205 colon
  growth: 112%

## O=C(Nc1cccc(-n2cc(-c3ccncc3)c(-c3ccc(Cl)c(O)c3)n2)c1)c1ccccc1
NCI-H23 lung
  growth: 90.8%
NCI-H322M lung
  growth: 89.2%
HOP-62 NSCLC
  growth: 46.7%
NCI-H460 lung
  growth: 48.7%
HOP-92 NSCLC
  growth: 3.59% (active)
NCI-H522 lung
  growth: 42.3%
A549/ATCC NSCLC
  growth: 52.6%
786-0 renal
  growth: 76.1%
COLO 205 colon
  growth: 100%

## Cc1ccc(S(=O)(=O)NCCCNc2cc(-c3cn(C(C)(C)C)nc3-c3cccc(O)c3)ccn2)cc1
NCI-H23 lung
  growth: 77%
NCI-H322M lung
  growth: 87.9%
HOP-62 NSCLC
  growth: 85.1%
NCI-H460 lung
  growth: 29.9%
HOP-92 NSCLC
  growth: 71%
NCI-H522 lung
  growth: 53%
A549/ATCC NSCLC
  growth: 59.6%
786-0 renal
  growth: 56.6%
COLO 205 colon
  growth: 8.53% (active)

## Cn1ccc(Nc2nccc(Oc3ccc(C(=O)Nc4cccc(F)c4)c(Cl)c3)n2)c1
NCI-H23 lung
  growth: 67.3%
NCI-H322M lung
  growth: 48.4%
HOP-62 NSCLC
  growth: 100%
NCI-H460 lung
  growth: 106%
HOP-92 NSCLC
  growth: 76.4%
NCI-H522 lung
  growth: 43.1%
A549/ATCC NSCLC
  growth: 97.2%
786-0 renal
  growth: 79.8%
COLO 205 colon
  growth: 105%

## COc1ccc(-c2nc(/C=N/Nc3cc(C)nc4ccc(Br)cc34)c(C)o2)cc1
NCI-H23 lung
  growth: -41.9% (active)
NCI-H322M lung
  growth: -96.2% (active)
HOP-62 NSCLC
  growth: 64.5%
NCI-H460 lung
  growth: -80.6% (active)
HOP-92 NSCLC
  growth: -84.3% (active)
NCI-H522 lung
  growth: -58.4% (active)
A549/ATCC NSCLC
  growth: -61% (active)
786-0 renal
  growth: -81.5% (active)
COLO 205 colon
  growth: -75.6% (active)

## Nc1nc(=O)c2ccccc2s1
NCI-H23 lung
  growth: 109%
NCI-H322M lung
  growth: 108%
HOP-62 NSCLC
  growth: 98.2%
NCI-H460 lung
  growth: 115%
HOP-92 NSCLC
  growth: 94.5%
NCI-H522 lung
  growth: 122%
A549/ATCC NSCLC
  growth: 111%
786-0 renal
  growth: 103%
COLO 205 colon
  growth: 107%

## COc1cc(NCCCCCN)c2ncccc2c1
NCI-H23 lung
  growth: 100%
NCI-H322M lung
  growth: 122%
HOP-62 NSCLC
  growth: 102%
NCI-H460 lung
  growth: 117%
HOP-92 NSCLC
  growth: 117%
NCI-H522 lung
  growth: 137%
A549/ATCC NSCLC
  growth: 105%
786-0 renal
  growth: 119%
COLO 205 colon
  growth: 119%

## Cn1cnc2c(N3CCN(C(=O)OCc4ccc5c(Cl)cc(Cl)c(O)c5n4)CC3)nc(Cl)nc21
NCI-H23 lung
  growth: 86.4%
NCI-H322M lung
  growth: 70.2%
HOP-62 NSCLC
  growth: 53.7%
NCI-H460 lung
  growth: 27.6%
HOP-92 NSCLC
  growth: 70.7%
NCI-H522 lung
  growth: 80.3%
A549/ATCC NSCLC
  growth: 51.2%
786-0 renal
  growth: 92.1%
COLO 205 colon
  growth: 109%
